# Measurements as given in publication PMC7862700, “An all-to-all approach to the identification of sequence-specific readers for epigenetic DNA modifications on cytosine”.
# Key:
# Assay in all cases: DAPPL (digital affinity profiling via proximity ligation, sequencing); 10 mM Tris-HCl pH 7.5, 50 mM NaCl, 1 mM DTT, 4% glycerol, room temperature, 30 min; GST-TFs on glutathione beads, 16-mer random dsDNA library, 0.1% formaldehyde crosslink after washing; high values mean tight binding
# Conditions in all cases: protein: recombinant; tags: N-terminal GST; dsDNA, one strand shown
# ELK1 = target: T1, ELK1 (Homo sapiens, UniProt P19419 1-428)
# T1 sequence: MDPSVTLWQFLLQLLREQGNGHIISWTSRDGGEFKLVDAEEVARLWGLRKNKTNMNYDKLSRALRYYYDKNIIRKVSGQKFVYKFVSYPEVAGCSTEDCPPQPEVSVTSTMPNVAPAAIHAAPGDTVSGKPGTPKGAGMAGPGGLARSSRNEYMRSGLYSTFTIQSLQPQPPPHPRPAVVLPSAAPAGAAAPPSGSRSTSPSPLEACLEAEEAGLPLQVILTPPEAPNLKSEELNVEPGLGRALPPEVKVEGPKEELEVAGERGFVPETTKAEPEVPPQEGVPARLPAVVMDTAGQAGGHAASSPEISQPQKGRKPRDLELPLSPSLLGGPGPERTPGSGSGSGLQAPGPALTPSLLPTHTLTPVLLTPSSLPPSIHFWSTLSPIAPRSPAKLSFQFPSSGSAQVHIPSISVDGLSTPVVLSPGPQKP
# In short: (§1)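 Human transcription factors fused to GST were expressed in yeast, captured on glutathione beads, given DNA barcodes and pooled with a GST-only negative control. Pools were incubated with 200 nmole of a 16-mer random double-stranded DNA library in Tris/NaCl/DTT/glycerol buffer at room temperature for 30 min. They were then washed, crosslinked with 0.1% formaldehyde, proximity-ligated (BsaI/T4 ligase, 1 h, 37 °C), PCR-amplified and sequenced on an Illumina NextSeq500. Binding signal is each 6-mer's read frequency for a factor divided by its frequency for the GST control.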
# GABPA = target: T2, GABPA (Homo sapiens, UniProt Q06546 1-454)
# T2 sequence: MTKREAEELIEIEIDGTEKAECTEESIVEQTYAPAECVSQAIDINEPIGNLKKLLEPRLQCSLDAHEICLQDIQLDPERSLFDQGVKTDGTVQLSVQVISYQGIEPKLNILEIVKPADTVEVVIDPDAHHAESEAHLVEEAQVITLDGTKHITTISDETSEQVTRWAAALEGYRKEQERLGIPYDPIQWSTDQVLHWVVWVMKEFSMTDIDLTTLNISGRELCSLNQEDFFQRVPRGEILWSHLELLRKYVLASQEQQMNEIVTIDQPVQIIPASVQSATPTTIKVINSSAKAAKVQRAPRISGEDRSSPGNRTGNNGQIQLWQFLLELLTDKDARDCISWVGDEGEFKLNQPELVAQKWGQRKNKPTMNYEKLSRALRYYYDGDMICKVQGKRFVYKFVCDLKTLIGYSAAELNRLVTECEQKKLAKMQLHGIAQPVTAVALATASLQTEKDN
# In short: as §1
# ERG = target: T3, ERG (Homo sapiens, UniProt P11308 1-479)
# T3 sequence: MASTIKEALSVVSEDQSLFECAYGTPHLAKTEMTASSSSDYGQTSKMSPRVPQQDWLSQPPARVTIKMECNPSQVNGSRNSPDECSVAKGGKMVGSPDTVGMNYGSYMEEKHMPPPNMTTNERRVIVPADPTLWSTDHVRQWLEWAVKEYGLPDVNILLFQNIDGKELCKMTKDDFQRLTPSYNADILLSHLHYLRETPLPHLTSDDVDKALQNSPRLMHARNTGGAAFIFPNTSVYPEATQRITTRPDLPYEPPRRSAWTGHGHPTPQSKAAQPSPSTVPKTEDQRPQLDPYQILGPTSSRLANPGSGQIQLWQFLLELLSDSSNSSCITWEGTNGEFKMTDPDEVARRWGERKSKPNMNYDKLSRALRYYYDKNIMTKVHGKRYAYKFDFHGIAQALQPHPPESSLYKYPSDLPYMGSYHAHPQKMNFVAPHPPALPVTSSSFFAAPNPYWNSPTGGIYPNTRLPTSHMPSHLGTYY
# In short: as §1
# ELF1 = ELF1 (Homo sapiens, UniProt P32519 1-619)
# In short: as §1
# EHF = target: T4, EHF (Homo sapiens, UniProt Q9NZC4 1-300)
# T4 sequence: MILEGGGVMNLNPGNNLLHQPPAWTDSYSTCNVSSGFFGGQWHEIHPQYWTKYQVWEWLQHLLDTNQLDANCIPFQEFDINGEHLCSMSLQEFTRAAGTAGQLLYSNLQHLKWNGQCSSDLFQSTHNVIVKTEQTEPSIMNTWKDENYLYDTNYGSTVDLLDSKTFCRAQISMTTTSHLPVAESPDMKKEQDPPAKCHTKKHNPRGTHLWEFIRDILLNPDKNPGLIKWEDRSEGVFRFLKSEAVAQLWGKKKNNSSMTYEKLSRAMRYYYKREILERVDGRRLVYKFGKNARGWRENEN
# In short: as §1
# SPIB = SPIB (Homo sapiens, UniProt Q01892 1-262)
# In short: as §1
# FEV = target: T5, FEV (Homo sapiens, UniProt Q99581 1-238)
# T5 sequence: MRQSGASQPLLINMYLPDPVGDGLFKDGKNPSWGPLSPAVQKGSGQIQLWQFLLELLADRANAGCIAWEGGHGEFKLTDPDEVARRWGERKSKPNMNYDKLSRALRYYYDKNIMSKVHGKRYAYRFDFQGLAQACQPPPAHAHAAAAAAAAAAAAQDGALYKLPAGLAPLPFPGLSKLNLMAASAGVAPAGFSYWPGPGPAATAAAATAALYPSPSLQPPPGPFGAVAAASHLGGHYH
# In short: as §1
# ETV5 = ETV5 (Homo sapiens, UniProt P41161 1-510)
# In short: as §1
# ELF4 = ELF4 (Homo sapiens, UniProt Q99607 1-663)
# In short: as §1
# ELK4 = target: T6, ELK4 (Homo sapiens, UniProt P28324-2 1-405)
# T6 sequence: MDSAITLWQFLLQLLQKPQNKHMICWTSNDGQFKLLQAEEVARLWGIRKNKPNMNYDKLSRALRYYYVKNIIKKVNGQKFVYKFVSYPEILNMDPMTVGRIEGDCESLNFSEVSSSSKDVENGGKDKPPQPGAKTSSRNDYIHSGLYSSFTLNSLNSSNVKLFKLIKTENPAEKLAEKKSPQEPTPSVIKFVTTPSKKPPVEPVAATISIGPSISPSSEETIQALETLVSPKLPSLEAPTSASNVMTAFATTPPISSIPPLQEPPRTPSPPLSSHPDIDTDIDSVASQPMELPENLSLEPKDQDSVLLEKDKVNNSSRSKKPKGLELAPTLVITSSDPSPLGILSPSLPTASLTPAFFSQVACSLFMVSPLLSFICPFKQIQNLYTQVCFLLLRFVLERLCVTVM
# In short: as §1
# ETV2 = target: T7, ETV2 (Homo sapiens, UniProt O00321 1-342)
# T7 sequence: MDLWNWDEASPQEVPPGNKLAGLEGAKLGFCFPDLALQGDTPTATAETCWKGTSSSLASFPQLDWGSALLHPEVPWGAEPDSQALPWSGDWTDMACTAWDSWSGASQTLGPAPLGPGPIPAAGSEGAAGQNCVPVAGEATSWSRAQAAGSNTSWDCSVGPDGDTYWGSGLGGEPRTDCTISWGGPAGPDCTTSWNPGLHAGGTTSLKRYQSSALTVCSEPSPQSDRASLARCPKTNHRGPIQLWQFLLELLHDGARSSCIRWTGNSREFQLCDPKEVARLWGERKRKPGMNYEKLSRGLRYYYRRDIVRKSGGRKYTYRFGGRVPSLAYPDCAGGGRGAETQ
# In short: as §1
# ELF3 = target: T8, ELF3 (Homo sapiens, UniProt P78545 1-371)
# T8 sequence: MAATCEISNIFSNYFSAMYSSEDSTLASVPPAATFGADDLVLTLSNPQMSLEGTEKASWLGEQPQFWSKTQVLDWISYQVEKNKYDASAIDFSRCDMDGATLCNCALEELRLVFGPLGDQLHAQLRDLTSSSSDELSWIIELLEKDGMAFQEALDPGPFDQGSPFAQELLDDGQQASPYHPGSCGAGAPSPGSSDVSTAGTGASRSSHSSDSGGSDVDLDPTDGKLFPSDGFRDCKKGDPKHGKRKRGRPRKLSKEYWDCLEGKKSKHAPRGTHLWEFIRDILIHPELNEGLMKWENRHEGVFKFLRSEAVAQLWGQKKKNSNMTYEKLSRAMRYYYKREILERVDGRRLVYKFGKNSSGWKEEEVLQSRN
# In short: as §1
# ETV1 = ETV1 (Homo sapiens, UniProt P50549 1-477)
# In short: as §1
# ERF = target: T9, ERF (Homo sapiens, UniProt P50548 1-548)
# T9 sequence: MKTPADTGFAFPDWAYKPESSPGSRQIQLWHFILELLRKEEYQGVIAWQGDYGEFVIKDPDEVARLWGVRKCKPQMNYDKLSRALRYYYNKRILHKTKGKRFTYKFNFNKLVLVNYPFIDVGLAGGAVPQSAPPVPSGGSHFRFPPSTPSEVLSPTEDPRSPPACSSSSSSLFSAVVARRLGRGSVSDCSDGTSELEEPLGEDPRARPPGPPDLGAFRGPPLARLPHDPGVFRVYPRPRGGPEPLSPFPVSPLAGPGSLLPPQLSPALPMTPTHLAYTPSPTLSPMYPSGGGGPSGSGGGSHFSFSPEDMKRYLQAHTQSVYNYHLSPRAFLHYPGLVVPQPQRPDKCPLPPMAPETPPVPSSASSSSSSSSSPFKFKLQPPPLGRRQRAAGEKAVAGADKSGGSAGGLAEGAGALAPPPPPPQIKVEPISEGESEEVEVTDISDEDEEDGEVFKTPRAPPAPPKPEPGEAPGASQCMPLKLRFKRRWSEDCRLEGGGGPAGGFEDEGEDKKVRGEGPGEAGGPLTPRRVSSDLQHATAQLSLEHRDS
# In short: as §1
# ETV3L = target: T10, ETV3L (Homo sapiens, UniProt Q6ZN32 1-361)
# T10 sequence: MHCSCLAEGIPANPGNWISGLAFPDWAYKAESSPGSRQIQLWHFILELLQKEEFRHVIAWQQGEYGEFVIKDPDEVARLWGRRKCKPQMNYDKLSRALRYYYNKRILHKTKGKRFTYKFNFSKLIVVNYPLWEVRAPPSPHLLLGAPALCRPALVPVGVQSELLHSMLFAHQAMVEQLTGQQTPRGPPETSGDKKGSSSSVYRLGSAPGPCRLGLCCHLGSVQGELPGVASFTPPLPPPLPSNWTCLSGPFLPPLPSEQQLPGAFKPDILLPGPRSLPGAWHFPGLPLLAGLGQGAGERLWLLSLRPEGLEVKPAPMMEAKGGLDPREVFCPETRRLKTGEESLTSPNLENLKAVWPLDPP
# In short: as §1
# ETS2 = target: T11, ETS2 (Homo sapiens, UniProt P15036 1-469)
# T11 sequence: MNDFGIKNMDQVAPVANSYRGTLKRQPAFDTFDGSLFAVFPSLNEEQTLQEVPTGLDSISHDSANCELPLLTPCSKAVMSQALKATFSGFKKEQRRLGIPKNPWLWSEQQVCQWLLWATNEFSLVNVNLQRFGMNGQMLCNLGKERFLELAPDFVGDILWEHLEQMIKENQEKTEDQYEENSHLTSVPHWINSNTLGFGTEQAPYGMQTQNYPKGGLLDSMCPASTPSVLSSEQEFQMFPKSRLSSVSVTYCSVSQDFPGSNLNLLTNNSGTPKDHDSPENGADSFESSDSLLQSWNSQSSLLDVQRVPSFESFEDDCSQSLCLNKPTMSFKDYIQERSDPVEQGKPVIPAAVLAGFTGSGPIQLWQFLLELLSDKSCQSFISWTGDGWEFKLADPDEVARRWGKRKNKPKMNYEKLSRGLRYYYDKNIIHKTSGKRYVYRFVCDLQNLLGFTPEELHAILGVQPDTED
# In short: as §1
# ETV7 = target: T12, ETV7 (Homo sapiens, UniProt Q9Y603 1-341)
# T12 sequence: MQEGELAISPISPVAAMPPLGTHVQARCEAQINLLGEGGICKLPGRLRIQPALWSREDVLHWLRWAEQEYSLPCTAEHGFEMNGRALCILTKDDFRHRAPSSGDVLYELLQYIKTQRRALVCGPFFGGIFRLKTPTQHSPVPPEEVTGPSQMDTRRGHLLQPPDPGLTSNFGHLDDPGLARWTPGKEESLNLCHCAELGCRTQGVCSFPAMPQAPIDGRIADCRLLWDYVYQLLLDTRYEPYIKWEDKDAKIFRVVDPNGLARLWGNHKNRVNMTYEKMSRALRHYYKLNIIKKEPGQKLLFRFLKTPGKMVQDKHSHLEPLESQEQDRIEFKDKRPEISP
# In short: as §1
# ETV3 = target: T13, ETV3 (Homo sapiens, UniProt P41162-2 1-143)
# T13 sequence: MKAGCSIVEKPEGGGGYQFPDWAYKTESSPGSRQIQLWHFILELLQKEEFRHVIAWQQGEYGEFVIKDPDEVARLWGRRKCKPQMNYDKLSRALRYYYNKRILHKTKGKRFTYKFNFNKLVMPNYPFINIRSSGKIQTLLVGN
# In short: as §1
# ETV6 = ETV6 (Homo sapiens, UniProt P41212 1-452)
# In short: as §1
# Chain of ELF1 (P32519 whole entry): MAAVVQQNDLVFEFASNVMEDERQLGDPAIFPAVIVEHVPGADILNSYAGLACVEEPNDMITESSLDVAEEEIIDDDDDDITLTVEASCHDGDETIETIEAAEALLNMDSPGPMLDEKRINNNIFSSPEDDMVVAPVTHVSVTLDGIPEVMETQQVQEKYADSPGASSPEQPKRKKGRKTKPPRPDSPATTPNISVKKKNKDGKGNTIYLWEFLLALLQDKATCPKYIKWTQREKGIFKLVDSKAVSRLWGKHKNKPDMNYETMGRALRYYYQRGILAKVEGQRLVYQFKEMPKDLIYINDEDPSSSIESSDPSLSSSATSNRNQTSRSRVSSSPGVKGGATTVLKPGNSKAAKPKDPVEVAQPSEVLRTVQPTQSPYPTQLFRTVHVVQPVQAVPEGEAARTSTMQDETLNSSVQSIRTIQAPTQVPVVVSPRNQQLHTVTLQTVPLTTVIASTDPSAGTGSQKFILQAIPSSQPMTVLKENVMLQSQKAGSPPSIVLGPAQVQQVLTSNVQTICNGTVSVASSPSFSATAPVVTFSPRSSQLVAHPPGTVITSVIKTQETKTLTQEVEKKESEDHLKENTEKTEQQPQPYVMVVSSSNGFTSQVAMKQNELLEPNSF
# Chain of ETV1 (P50549 whole entry): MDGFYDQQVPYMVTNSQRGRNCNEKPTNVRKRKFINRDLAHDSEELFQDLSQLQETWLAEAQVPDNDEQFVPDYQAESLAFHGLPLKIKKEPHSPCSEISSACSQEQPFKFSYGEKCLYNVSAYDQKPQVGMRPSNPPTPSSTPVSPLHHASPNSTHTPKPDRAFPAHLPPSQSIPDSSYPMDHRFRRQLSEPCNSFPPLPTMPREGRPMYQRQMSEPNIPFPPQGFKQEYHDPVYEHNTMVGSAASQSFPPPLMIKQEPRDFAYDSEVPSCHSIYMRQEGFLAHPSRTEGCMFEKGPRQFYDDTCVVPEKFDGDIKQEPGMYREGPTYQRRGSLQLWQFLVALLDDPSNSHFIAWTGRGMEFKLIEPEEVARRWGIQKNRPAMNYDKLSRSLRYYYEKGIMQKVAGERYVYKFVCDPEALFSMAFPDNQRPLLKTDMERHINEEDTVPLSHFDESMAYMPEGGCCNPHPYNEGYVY
# Chain of ELF4 (Q99607 whole entry): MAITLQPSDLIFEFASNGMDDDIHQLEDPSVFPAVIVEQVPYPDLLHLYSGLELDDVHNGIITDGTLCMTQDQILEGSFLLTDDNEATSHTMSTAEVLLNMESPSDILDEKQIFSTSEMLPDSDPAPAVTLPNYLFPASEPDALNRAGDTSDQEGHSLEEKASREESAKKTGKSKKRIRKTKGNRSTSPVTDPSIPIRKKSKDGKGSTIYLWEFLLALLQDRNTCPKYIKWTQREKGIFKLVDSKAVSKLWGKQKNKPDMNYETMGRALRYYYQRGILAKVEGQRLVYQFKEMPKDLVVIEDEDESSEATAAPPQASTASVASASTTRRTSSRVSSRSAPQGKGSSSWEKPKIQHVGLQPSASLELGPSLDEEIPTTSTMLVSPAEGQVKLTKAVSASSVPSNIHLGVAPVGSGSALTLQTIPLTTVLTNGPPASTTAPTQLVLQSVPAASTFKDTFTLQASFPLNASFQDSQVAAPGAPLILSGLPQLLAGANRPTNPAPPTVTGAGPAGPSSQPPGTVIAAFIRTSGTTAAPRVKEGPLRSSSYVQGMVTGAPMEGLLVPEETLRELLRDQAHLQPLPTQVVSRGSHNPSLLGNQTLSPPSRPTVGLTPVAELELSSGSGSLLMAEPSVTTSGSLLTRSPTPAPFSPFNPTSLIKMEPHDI
# Chain of ETV5 (P41161 whole entry): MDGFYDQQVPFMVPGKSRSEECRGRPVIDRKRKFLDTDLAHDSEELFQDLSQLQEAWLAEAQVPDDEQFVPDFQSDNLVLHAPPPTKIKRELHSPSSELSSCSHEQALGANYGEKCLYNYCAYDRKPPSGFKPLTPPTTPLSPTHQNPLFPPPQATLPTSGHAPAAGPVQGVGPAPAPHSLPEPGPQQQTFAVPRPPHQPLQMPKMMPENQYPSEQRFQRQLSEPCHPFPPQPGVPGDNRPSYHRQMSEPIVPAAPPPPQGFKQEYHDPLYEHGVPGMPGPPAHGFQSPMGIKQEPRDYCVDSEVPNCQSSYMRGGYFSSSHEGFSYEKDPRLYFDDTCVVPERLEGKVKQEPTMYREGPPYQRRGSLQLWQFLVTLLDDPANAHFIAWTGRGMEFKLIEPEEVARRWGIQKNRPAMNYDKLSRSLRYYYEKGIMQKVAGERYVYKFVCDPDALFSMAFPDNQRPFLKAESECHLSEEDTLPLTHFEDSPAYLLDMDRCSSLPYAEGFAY
# Chain of SPIB (Q01892 whole entry): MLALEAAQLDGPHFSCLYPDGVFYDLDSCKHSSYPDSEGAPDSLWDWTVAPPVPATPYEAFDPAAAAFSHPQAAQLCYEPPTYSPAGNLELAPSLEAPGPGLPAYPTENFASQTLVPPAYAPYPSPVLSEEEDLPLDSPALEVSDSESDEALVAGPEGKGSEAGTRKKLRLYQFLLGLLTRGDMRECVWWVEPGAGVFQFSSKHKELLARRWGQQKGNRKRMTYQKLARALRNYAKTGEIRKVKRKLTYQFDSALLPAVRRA
# Chain of ETV6 (P41212 whole entry): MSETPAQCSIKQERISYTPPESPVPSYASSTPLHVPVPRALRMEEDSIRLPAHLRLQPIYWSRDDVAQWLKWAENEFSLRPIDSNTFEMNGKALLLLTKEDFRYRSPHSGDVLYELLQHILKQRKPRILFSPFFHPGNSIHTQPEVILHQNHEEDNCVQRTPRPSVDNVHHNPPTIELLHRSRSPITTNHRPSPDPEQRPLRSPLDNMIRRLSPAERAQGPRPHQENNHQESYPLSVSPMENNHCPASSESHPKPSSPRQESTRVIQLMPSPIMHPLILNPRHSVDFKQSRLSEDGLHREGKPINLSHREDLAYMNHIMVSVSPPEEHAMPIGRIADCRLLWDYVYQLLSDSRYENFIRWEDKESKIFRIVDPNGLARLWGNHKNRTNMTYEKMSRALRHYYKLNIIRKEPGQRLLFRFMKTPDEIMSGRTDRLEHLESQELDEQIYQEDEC
sequence,measurement,setting,value
GCGTCT,binding signal,ELK1,"1.05 fold enrichment (6-mer frequency, TF over GST control)"
same,binding signal,GABPA,"1.02 fold enrichment (6-mer frequency, TF over GST control)"
same,binding signal,ERG,"1.08 fold enrichment (6-mer frequency, TF over GST control)"
same,binding signal,ELF1,"1.08 fold enrichment (6-mer frequency, TF over GST control)"
same,binding signal,EHF,"1.08 fold enrichment (6-mer frequency, TF over GST control)"
same,binding signal,SPIB,"1.19 fold enrichment (6-mer frequency, TF over GST control)"
same,binding signal,FEV,"1.08 fold enrichment (6-mer frequency, TF over GST control)"
same,binding signal,ETV5,"1.04 fold enrichment (6-mer frequency, TF over GST control)"
same,binding signal,ELF4,"1.04 fold enrichment (6-mer frequency, TF over GST control)"
same,binding signal,ELK4,"1.11 fold enrichment (6-mer frequency, TF over GST control)"
same,binding signal,ETV2,"1.1 fold enrichment (6-mer frequency, TF over GST control)"
same,binding signal,ELF3,"1.34 fold enrichment (6-mer frequency, TF over GST control)"
same,binding signal,ETV1,"1.18 fold enrichment (6-mer frequency, TF over GST control)"
same,binding signal,ERF,"1.12 fold enrichment (6-mer frequency, TF over GST control)"
same,binding signal,ETV3L,"1.1 fold enrichment (6-mer frequency, TF over GST control)"
same,binding signal,ETS2,"1.04 fold enrichment (6-mer frequency, TF over GST control)"
same,binding signal,ETV7,"1.1 fold enrichment (6-mer frequency, TF over GST control)"
same,binding signal,ETV3,"1.11 fold enrichment (6-mer frequency, TF over GST control)"
same,binding signal,ETV6,"1.04 fold enrichment (6-mer frequency, TF over GST control)"
